Screening results deposited in PubChem by National Center for Advancing Translational Sciences (NCATS).
PLK1 PBD block: blocks phosphopeptide binding to human PLK1 polo-box domain; P53350; AID 720504; Potency, µM, without a hit: max response, negative = inhibition, actives largely listed as inhibitors; hit rate 2.8% among 360,000; Plk1 PBD binding of FITC phosphopeptide, fluorescence polarization; note: potency is the fitted concentration of half-maximal effect; series mostly up to about 57 µM; % is set by controls: 0 for no effect and ±100 for the full control effect; nearly all actives have a fitted effect of over 65% in size
PI5P4K alpha inh: inhibitors of human PI5P4K alpha; max response, %; AID 652105; PI5P4Kalpha enzyme, ADP-Glo luminescence, 60 min; hits give low values; hit rate 1.2% among 330,000; active = max response of -50% or lower; inconclusive = between -30% and -50%; inactive = -30% or higher; note: value at the top dose of about 77 µM; % is set by controls: 0 for no effect and ±100 for the full control effect
Target sequence (P48426 whole entry, looked up): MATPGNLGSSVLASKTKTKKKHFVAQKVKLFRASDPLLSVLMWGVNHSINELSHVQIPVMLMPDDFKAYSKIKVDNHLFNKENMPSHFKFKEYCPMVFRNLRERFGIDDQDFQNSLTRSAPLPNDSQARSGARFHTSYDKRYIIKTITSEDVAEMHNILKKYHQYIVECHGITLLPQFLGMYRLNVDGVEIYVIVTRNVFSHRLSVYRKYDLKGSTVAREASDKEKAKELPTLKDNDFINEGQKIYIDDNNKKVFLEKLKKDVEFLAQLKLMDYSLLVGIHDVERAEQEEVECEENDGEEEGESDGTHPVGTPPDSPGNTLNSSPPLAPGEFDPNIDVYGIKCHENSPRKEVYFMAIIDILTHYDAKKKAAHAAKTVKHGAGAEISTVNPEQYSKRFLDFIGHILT
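qHTS, 1536-well: enzyme/substrate mix, compound by pin tool, 5 microM ATP final; RT 60 min; ADP-Glo reagents 1 (45 min) then 2 (30 min); luminescence.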
HP1b binding inh: HP1-beta chromodomain-methylated histone interaction inhibition; P83916; AlphaScreen HP1-beta / biotin-H3K9me3 peptide binding; Potency, µM (series often up to 114 µM), without a hit: at the top dose activity change, negative = inhibition, usual class: inhibitors; hit rate 0.56% among 390,000; AID 540317; note: potency is the fitted concentration of half-maximal effect; nearly all actives have a fitted effect of over 70% in size
Target sequence (P83916 whole entry, looked up): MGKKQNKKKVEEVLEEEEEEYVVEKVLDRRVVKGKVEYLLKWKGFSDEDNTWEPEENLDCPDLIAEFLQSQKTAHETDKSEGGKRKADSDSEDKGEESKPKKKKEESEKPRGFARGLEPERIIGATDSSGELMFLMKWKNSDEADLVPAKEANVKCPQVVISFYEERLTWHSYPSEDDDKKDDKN
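HP1-beta protein (50 nM final) preincubated 30 min at room temperature with biotinylated H3(1-18)K9me3 peptide (50 nM) in PBS pH 7.4, 0.01% Tween-20, then compound added for 30 min. AlphaScreen streptavidin donor/nickel chelate acceptor beads (10 ug/mL final), 30 min dark, luminescence read.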
JMJD2A Tudor: blocks the human JMJD2A Tudor domain | AlphaScreen JMJD2A-Tudor / H3K4me3 peptide binding | Potency, µM (series often up to 114 µM), inactives show at the highest dose activity change, negative = inhibition, hits mostly inhibitors | hit rate 4.4% among 390,000 | AID 504339; note: potency is the fitted concentration of half-maximal effect; % is set by controls: 0 for no effect and ±100 for the full control effect; nearly all actives have a fitted effect of over 50% in size
KAT2A inh: inhibitors of human GCN5L2 histone acetyltransferase | Q92830 | GCN5L2 HAT assay, ThioGlo1 CoA-SH fluorescence | Potency, µM (highest dose often 58.9 µM), for the others: at the highest dose activity change, negative = inhibition, most hits filed as inhibitors | hit rate 0.21% among 390,000 | AID 504327; note: potency is the fitted concentration of half-maximal effect; % is set by controls: 0 for no effect and ±100 for the full control effect
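Enzyme at 20nM final was mixed with library compounds for 15 min at room temperature. Peptide H3(1-25) at 75uM, acetyl-CoA at 70uM and ThioGlo1 at 50uM were then added. Plates were read immediately and after 20 min (Ex340nm/Em540nm).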
BAZ2B inh: BAZ2B (human) inhibition | AlphaScreen BAZ2B-H3K14Ac peptide displacement | Potency, µM (titrated, usually from 114 µM), inactives show top-dose activity change, negative = inhibition, hits mostly inhibitors | hit rate 4.4% among 360,000; note: potency is the fitted concentration of half-maximal effect; % is set by controls: 0 for no effect and ±100 for the full control effect; nearly all actives have a fitted effect of over 60% in size
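BAZ2B 50 nM plus b-H3(5-23)K14Ac 50 nM, PBS pH 7.4/0.01% Tween-20, 30 min RT; compound added (max 110 uM), 30 min RT; streptavidin donor/Ni-chelate acceptor beads 10 ug/mL final, 20 min dark; AlphaScreen read.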
An asterisk follows results filed as active; ? = inconclusive; . = not tested or not shown; ! = not active in a repeat; [ ] = dose if it differs, or a comment. Most compounds without a hit are left out; they make up all but 7% or so of the library. Unless noted, calls come from the whole dose curve; as a rule, active = well fitted curve in the direction sought with a large enough effect; inconclusive = small, poorly fitted or top-dose-only effect, or another doubt; inactive = no such curve, though single readings can be large; an effect the other way counts as inactive or inconclusive.

SMILES	PLK1 PBD block	PI5P4K alpha inh	HP1b binding inh	JMJD2A Tudor	KAT2A inh	BAZ2B inh
CCCN1CNc2c(c(=O)[nH]c(=S)n2CCCc2ccccc2)C1	.	.	46%	-9%	.	.
CCOc1ccc(S(=O)(=O)N2CCC(C(=O)NCc3cccnc3)CC2)cc1	-5%	1	22%	-4%	-2%	-2%
N#Cc1c2c(c(-c3ccco3)[nH]c1=O)CCCC2	-10%	.	43%	-16%	-3%	10%
COc1ccc(-n2c(Cc3cccn3C)nnc2SCC(=O)Nc2cccc(F)c2)cc1	-6%	0	8%	?	-8%	?
Cc1ccc(CNc2ccc(N3CCN(C)CC3=O)cc2)cc1	.	.	28%	-22%	0%	.
Cn1cc(C(c2ccccc2OCC(=O)O)c2cn(C)c3ccccc23)c2ccccc21	3µM*	-53*	?	14µM*	-5%	50µM*
O=C(CSc1nnc(CNc2ccc(F)cc2)o1)N1CCCc2ccccc21	27µM*	?	-20%	?	-4%	?
Cc1ccc(-c2csc(=S)n2CC(=O)OCC(=O)NCc2ccc(F)cc2)cc1	.	.	.	.	-5%	-2%
Cc1cc(C(=O)COC(=O)c2ccc(Cl)c(S(N)(=O)=O)c2)c(C)n1C1CC1	0%	-8	?	?	-1%	?
CCCC(=O)N1CCN(c2nc3c(OC)ccc(Cl)c3s2)CC1	27µM*	-3	3%	-25%	-4%	-1%
COc1ccccc1-c1cnc(C(O)c2ccc(C)cc2)[nH]1 (configuration not stated)	4%	1	.	.	.	.
O=C(NCc1ccc(F)cc1)C1CCCN1C(=O)Nc1cccc(F)c1 (configuration not stated)	-8%	-3	8%	-1%	0%	-5%
CN(CC(=O)N1CCN(Cc2ccccc2)CC1)S(=O)(=O)c1ccc(F)cc1	2%	0	19%	-13%	-6%	6%
COc1cccc(-n2ccnc2SCC(=O)Nc2ccccc2)c1	3µM*	?	?	?	-10%	?
Cn1c(CNC(=O)CNS(=O)(=O)c2ccc(Br)cc2)cc(=O)n(C)c1=O	-12%	4	66%	-6%	0%	29%
O=C(Nc1ccc(Br)cc1)N1CCCCCCC1	-18%	2	13%	6%	?	-3%
CCOC(=O)C1CCCCN1Cc1cc(Cl)ccc1O (configuration not stated)	-3%	.	85%	16%	-9%	17%
C#CCOCCOCCOCCNc1nc(N2CCN(C(=O)CCCCCCCCCCNC(=O)[C@H](CCCCN)n3cc(CCO)nn3)CC2)nc(N2CCN(C(=O)CCCCCCCCCCNC(=O)[C@H](CCCCN)n3cc(C[C@@H](C)CC)nn3)CC2)n1	-22%	-62*	50µM*	22µM*	-7%	?
Cc1ccc(C(=O)N2CCn3c4c(c5cc(C)ccc53)CCCC42)cc1 (configuration not stated)	.	.	-22%	?	-8%	14µM*
O=C(NNS(=O)(=O)c1ccccc1)c1cccc([N+](=O)[O-])c1	3%	8	21%	13µM*	-3%	-8%
COc1ccc(Cc2c(-c3ccc(OC)c(OC)c3)nc3ccc(C)cn23)c(C)c1	-2%	1	.	.	.	.
O=C(CSc1ncc2c(n1)-c1ccccc1N(Cc1ccc(F)cc1)S2(=O)=O)c1ccc(Cl)cc1	.	.	40%	14%	4%	1%
Cc1cccc(CNC(=O)c2ccc3nc(-c4ccccc4)c(-c4ccccc4)nc3c2)c1	.	.	11%	-14%	0%	-1%
O=C1NC(Cc2ccccc2)C(=O)N1Cc1cc([N+](=O)[O-])cc2c1OCOC2 (configuration not stated)	-15%	-3	27%	-7%	-4%	79µM*
CCN(CC)CCSc1nc2c([nH]1)c(=S)n(C)c(=O)n2C	0%	6	24%	18µM*	.	.
SMILES	PLK1 PBD block	PI5P4K alpha inh	HP1b binding inh	JMJD2A Tudor	KAT2A inh	BAZ2B inh
COc1ccc(CNC(=O)C(C#N)c2nc3ccccc3nc2N2CCN(C)CC2)cc1 (configuration not stated)	-6%	8	?	71µM*	-7%	50µM*
CC(C)(C)C1=CC(=Nc2ccccc2N)C=C(C(C)(C)C)C1=O	-1%	-3	4.5µM*	4µM*	-2%	4%
O=S(=O)(c1ccc(OC(F)(F)F)cc1)N1CCC(c2nnnn2-c2ccc(F)cc2)CC1	.	.	30%	-11%	-1%	1%
CCN1CCN(CC#CCOc2ccccc2OC)CC1	-2%	-7	?	0.79µM*	-28%	22µM*
C/C=C\C=C\C(=O)N1CC2(CC(c3cccc(NC(=O)COc4ccc(Cl)cc4)c3)=NO2)C[C@H]1C(N)=O (some centres not stated)	-11%	-81*	-8%	?	1%	-16%
O=C(CN1C(=O)C2CCCCN2c2ccc(C(=O)N3CCCC3)cc21)NCc1ccccc1 (configuration not stated)	.	.	17%[57 µM]	-19%	-3%	-9%
COc1ccc(OC)c(-c2csc(NC(=O)COC(=O)c3ccc(NC(=O)CC#N)cc3)n2)c1	-3%	-61*	-12%	45µM*	?	40µM*
CC1=CC(C)(C)n2c(O)c(N=NC(N)=S)c3c(C)c(C)cc1c32	2%	7	20%	-20%	-11%	?
O=C(O)CSc1nnnn1C1CCCCC1	15µM*	?	5%	28µM*	-12%	5%
Cc1cc(C)c(NC(=O)CSc2nc(C)cc(C)c2C#N)c(C)c1	.	.	39%	-4%	3%	-16%
CCOc1ccc(C=NNc2ccc(S(=O)(=O)Nc3ccccc3C(=O)O)cc2[N+](=O)[O-])cc1	19µM*	?	40µM*	22µM*	?	.
O=[N+]([O-])c1ccc(N2CCN(Cc3ccccc3)CC2)c2c1no[n+]2[O-]	0%	-8	.	.	.	.
COc1cc(/C=N/Nc2ccc(C(=O)O)cc2)cc(OC)c1OC	-1%	-5	45%	-7%	-11%	-4%
COc1ccc(N2CCN(c3ncnc4c3[nH]c3ccccc34)CC2)cc1	2%	0	-13%	50µM*	.	?
C#CCn1cc(/C=N/Nc2nc3ccccc3[nH]2)c2ccccc21	-4%	-9	?	50µM*	-3%	40µM*
CN(C(=S)Nc1ccccc1)c1ccccc1	-6%	11	2%	21%	-7%	-20%
COc1ccc(Cl)cc1Nc1nc(-c2sc(NC(=O)c3ccccc3)nc2C)cs1	.	.	.	.	0%	56µM*
COc1ccc(-c2nc3cccc(C)n3c2NCc2ccco2)cc1OC	-16%	-6	-16%	?	?	50µM*
CN1CCN(C(c2ccc(Cl)cc2)c2cc(Cl)c3cccnc3c2O)CC1 (configuration not stated)	2.4µM*	-62*	?	40µM*	-6%	32µM*
O=C(O/N=C1\CCCCC1c1ccc([N+](=O)[O-])cc1[N+](=O)[O-])c1c(F)cccc1F (configuration not stated)	?	-13	-31%	45µM*	-4%	?
Cc1ccc(S(=O)(=O)NC2=C(N3CCN(c4ccccc4F)CC3)C(=O)c3ccccc3C2=O)cc1	-3%	15	14µM*!	8.9µM*	-10%	10µM*
COc1cc(/C=C2/C(C)=C(C#N)c3nc(N)c(C#N)c(C)c32)ccc1OCC(=O)O	24µM*	-15	-24%	-5%[11.4 µM]	0%	45µM*
COc1ccc(OCC(=O)Nc2ccccc2Cl)cc1	-6%	3	19%	-9%	-1%	50µM*
